S2 tox: cell viability loss in ATXN counter-screen; 400,000 tested, 0.49% active; Potency, µM (doses to about 56.7 µM), most hits filed as cytotoxic; AID 651635; S2 cells (HEK-293 line with an ATXN2-luciferase reporter) viability, CellTiter-Fluor protease fluorescence, 24 h; note: potency is the fitted concentration of half-maximal effect; nearly all actives have a fitted effect of over 40% in size
IDH1 R132H inh: blocks human mutant IDH1 R132H enzyme; AID 602179; IDH1-R132H enzyme, NADPH consumption, diaphorase/resazurin fluorescence; Potency, µM (highest dose often 76.6 µM), without a hit: top-dose activity change, negative = inhibition, most hits filed as inhibitors; 390,000 tested, 0.093% active; note: potency is the fitted concentration of half-maximal effect; % is set by controls: 0 for no effect and ±100 for the full control effect; nearly all actives have a fitted effect of over 65% in size
Target sequence (O75874 whole entry R132H, stated change not applied): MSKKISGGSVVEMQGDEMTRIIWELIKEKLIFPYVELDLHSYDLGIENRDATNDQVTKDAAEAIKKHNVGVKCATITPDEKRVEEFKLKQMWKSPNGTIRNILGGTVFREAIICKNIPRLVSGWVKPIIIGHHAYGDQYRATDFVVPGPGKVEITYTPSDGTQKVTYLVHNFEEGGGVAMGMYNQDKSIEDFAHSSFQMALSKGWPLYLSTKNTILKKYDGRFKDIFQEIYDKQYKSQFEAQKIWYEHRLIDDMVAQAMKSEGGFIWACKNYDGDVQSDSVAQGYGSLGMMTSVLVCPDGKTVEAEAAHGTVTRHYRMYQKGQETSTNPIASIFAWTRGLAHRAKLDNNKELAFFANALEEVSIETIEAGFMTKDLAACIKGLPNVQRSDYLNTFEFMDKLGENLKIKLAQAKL
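IDH1-R132H (0.5 ug/mL) preincubated 30 min with compound, then NADPH (0.016 mM) and alpha-KG (2 mM) added; 80 min at RT, pH 7.5. Remaining NADPH coupled via diaphorase/resazurin to fluorescence (540/590 nm); concentration-response curves normalized to no-enzyme control.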
HepG2 viability: kills HepG2 cells in TGF-b inhibitor counter-screen; HepG2 CAGA-GFP viability, ATP luminescence, 18 h; Potency, µM (highest dose often 46.1 µM), for the others: at the top dose activity change, negative = cytotoxicity, hits mostly cytotoxic; 410,000 tested, 0.76% active; AID 588856; note: potency is the fitted concentration of half-maximal effect
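CellTiter-Glo luminescence gave cytotoxicity after 18 hours at 37 degrees C. The cells were HepG2 CAGA-GFP in 1% FBS DMEM, stimulated with 500 pg/mL TGF-beta after compound addition. %Activity was normalised to no-cell wells (complete cell-killing) and DMSO (no toxicity), and curves were fitted and classified.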
LDHA block: LDHA (human) enzyme inhibition. purified LDHA, NADH/diaphorase-resazurin fluorescence; stronger effect = lower value. activity change, % (values are at about 110 or 230 µM). 480,000 tested, 0.15% active; in the data active = activity change below about -30%; inconclusive = mostly about -25% to -30%;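 note: plate controls were DMSO wells for no effect and wells without enzyme for full effect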
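Remaining NADH was detected by diaphorase (0.133 mg/mL) converting 37 µM resazurin to fluorescent resorufin, read at 0 and 20 minutes. The preceding 5-minute room-temperature reaction used 2 nM LDHA, 0.2 mM sodium pyruvate and 0.06 mM NADH at pH 7.4.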
TGFb SMAD3 inh: TGF-b pathway inhibition | HepG2 CAGA-GFP TGF-b/SMAD3 reporter, GFP fluorescence, 18 h; TGF-beta stimulated, 500 pg/mL final | Potency, µM (series often up to 46.1 µM), without a hit: top-dose activity, negative = inhibition, actives largely listed as inhibitors | 410,000 tested, 1.2% active | AID 588855; note: potency is the fitted concentration of half-maximal effect; % is set by controls: 0 for no effect and ±100 for the full control effect; nearly all actives have a fitted effect of over 65% in size
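Using HEPG2 CAGA-GFP reporter cells at 1000 cells/well, we pinned test compounds, stimulated with recombinant TGF-beta (500 pg/mL final) and measured total well GFP after 18 h.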
ATXN2 expr inh: reduces ATXN2 reporter expression in HEK-293 cells; HEK-293 ATXN2-luciferase reporter, luminescence, 24 h; Potency, µM (top dose mostly 57 µM), for the others: top-dose activity change, negative = inhibition, most hits filed as inhibitors; 360,000 tested, 0.72% active; AID 1745845; note: potency is the fitted concentration of half-maximal effect; % is set by controls: 0 for no effect and ±100 for the full control effect; nearly all actives have a fitted effect of over 55% in size
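qHTS (up to 57 uM final) was run with 24 h compound exposure of reporter cells at 37 °C. Each well was multiplexed: SteadyGlo luminescence measured ATXN2-luciferase expression after a fluorogenic Gly-Phe-AFC viability readout (25 uM final).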
* hit, by the source's call; i = inactive; u = inconclusive; x = no result shown; ! = repeats disagree; [ ] = remark or other dose. Most compounds without a hit are left out; they make up all but 2.2% or so of the library. Unless noted, calls come from the whole dose curve; as a rule, active = well fitted curve in the direction sought with a large enough effect; inconclusive = small, poorly fitted or top-dose-only effect, or another doubt; inactive = no such curve, though single readings can be large; an effect the other way counts as inactive or inconclusive.

SMILES | S2 tox | IDH1 R132H inh | HepG2 viability | LDHA block | TGFb SMAD3 inh | ATXN2 expr inh
COc1ccc(N(CC(=O)Nc2cc(Cl)ccc2C)S(=O)(=O)c2c(C)noc2C)cc1 | i | 1% | -30% | -3 | 11µM* | -19%
CCOc1ccc(C(=O)Nc2ccc3oc(C)nc3c2)cc1OC | x | x | x | 17 | x | x
Cc1ccc(S(=O)(=O)n2ccc3cccnc32)cc1 | i | 1% | 1% | -7 | -3% | 6%
Cc1ccc(-c2csc(NC(=O)c3ccc(-c4ccccc4)cc3)n2)o1 | u | 2% | -32% | -17 | 13µM* | -12%
Cc1occc1-c1nnc(SC(C(=O)Nc2cccc(C(F)(F)F)c2)c2ccccc2)n1C (centres undefined) | x | x | x | 2 | x | x
CCOc1ccc(COC(=O)C2CC(=O)N(CCc3ccccc3)C2)cc1OC (centres undefined) | i | -2% | -9% | -6 | -1% | x
CC(C)(C)c1ccc(C(=O)NCCCN2CCN(CCCNC(=O)c3ccc(C(C)(C)C)cc3)CC2)cc1 | 28µM* | 4% | -105% | 0 | u | u
NC(=O)CCCn1c(C(=O)c2ccc(Cl)cc2)c2ccc([N+](=O)[O-])cc2[n+]1[O-] | 18µM* | -7% | -33% | 2 | u | u
CCCCNC(=S)Nc1cccc(S(=O)(=O)NC2=NCCC2)c1 | i | 6% | 3.5µM* | 2 | -8% | 3%
O=C(N/N=C/c1ccc(-c2ccccc2[N+](=O)[O-])o1)c1cncc(Br)c1 | i | -3% | -24% | 24 | -6% | -6%
O=C(CN1C(=O)c2ccccc2S1(=O)=O)c1ccc(Cl)cc1Cl | i | 4% | -7% | -4 | -5% | 2µM*
O=C(CSc1ccccc1)NCC(c1ccco1)N1CCCCC1 (centres undefined) | i | -3% | -4% | 3 | -1% | 1%
C[C@H](CO)N1C[C@H](C)[C@@H](CN(C)S(C)(=O)=O)Oc2ccc(NC(=O)Nc3ccccc3)cc2C1=O | i | -4% | 10% | 3 | u | 2%
Cc1ccc2nc(N/N=C\c3ccc([N+](=O)[O-])o3)nc(-c3ccccc3)c2c1 | 11µM* | -7% | -5% | -1 | -5% | u
CC(C)(C)OC(=O)CNC(=O)c1[nH]cnc1C(=O)Nc1ccc(CNC(=O)OC(C)(C)C)cc1 | u | -1% | -18% | -5 | u | 32µM*
CCc1ccc(OCc2cccc(C(=O)O)c2)cc1 | x | x | x | 15 | x | x
c1ccc(Nc2nc(NCC3CCCO3)c3ccccc3n2)cc1 (centres undefined) | u | -1% | -18% | 0 | u | -32%[11.3 µM]
O=C(c1cncc(Br)c1)N1CCN(c2ccc(N3CCOCC3)nn2)CC1 | i | -4% | -4% | -2 | 11% | -1%
CCc1ccccc1N(C(C)=O)c1nc(COc2ccccc2C(N)=O)cs1 | x | x | x | -30* | x | x
COc1ccc(C(=O)C[n+]2cn(C(F)F)c3ccccc32)c(F)c1 | i | 2% | -31% | -40* | u | -21%
O=Nc1ccc(O)c2ncccc12 | 16µM* | 5% | -96% | 4 | u | x
CCCCN(CCCC)Cc1ccc(C(=O)NNC(=O)Nc2ccc(F)cc2)o1 | i | 2% | 18µM* | 7 | 0% | -7%
N/C(Cc1cccc2ccccc12)=N\OC(=O)c1ccccc1F | i | -1% | -14% | -8 | 0% | -8%
Nc1nc(N)c2cc(Sc3ccc4ccccc4c3)ccc2n1 | u | 3% | -179% | 2 | 11µM* | u
Oc1ccc(NCc2ccc(OCc3ccccc3)cc2)cc1 | u | 6% | 10µM*! | 8 | 16µM* | u
SMILES | S2 tox | IDH1 R132H inh | HepG2 viability | LDHA block | TGFb SMAD3 inh | ATXN2 expr inh
CC(=O)c1ccc(N=C2C(=O)Nc3ccccc32)cc1 | u | 26µM* | 3% | -1 | -11% | 2%
COc1ccc(/C=C(/CC(=O)O)c2nc3ccccc3s2)cc1 | x | x | x | 2 | x | x
Oc1ccc(-c2nc(-c3ccccc3)c(-c3ccc(Br)cc3)[nH]2)cc1 | u | -8% | -111% | 1 | u | u
CC(C)(C)OC(=O)NCCCCCNC(=O)c1nc[nH]c1C(=O)NCCCCCNC(=O)OC(C)(C)C | 25µM* | 7% | -52% | -4 | u | 22µM*
Cc1cc(OCc2cc(C(=O)NC(C)c3c(C)nn(C)c3C)no2)cc(C)c1Cl (centres undefined) | i | -4% | -32% | -18 | 11µM* | u
Cc1ccc2c(CC(=O)Nc3ccccc3C(F)(F)F)coc2c1C | u | -13% | -42% | -2 | u | -18%
Cc1cc(C)c(S(=O)(=O)NCC(c2cccs2)S(=O)(=O)c2ccccc2)c(C)c1 (centres undefined) | x | 13% | 6.3µM* | 9 | 5.6µM* | x
CC(C)(C)c1cc(NCCCn2ccnc2)n2ncc(-c3ccc(Cl)cc3)c2n1 | u | -6% | 22µM* | 0 | u | u
CCCNC(=O)CN1CCN(c2cccc(F)c2C#N)CC1 | x | x | x | 1 | x | x
COc1cc2nc(C3CCC3)n(NC(=O)C3CCC3)c(=O)c2cc1OC | u | 4% | -4% | 1 | -4% | 11%
COC(=O)C1=C(C)N(Cc2ccccc2)C(=NCc2cccc(Cl)c2)N[C@H]1c1ccccc1 | 35µM* | 2% | -96% | -7 | u | u
COc1ccc(Cc2nnc(C(=O)NCCCN3CCN(c4ccccc4F)CC3)o2)cc1OC | u | -17% | -6% | -2 | -9% | -21%
O=C(NCc1ccccc1)c1cc2ccc3cccnc3c2[nH]1 | x | 26% | -19% | -1 | -8% | x
Cc1ccc(S(=O)(=O)N(C(=O)c2ccncc2)c2ccc(OC(=O)c3ccncc3)c3ccccc23)cc1 | u | 5% | -22% | 19 | 0% | 19µM*
COC1=C/C(=C/c2c(N)n3nc(-c4ccc(C)cc4)sc3nc2=O)C=CC1=O | i | 4% | -16% | -30* | 48% | 32%
O=C(NCCn1cc(SCc2ccccc2F)c2ccccc21)c1cccs1 | u | 5% | -29% | 0 | 10µM* | u
O=C(N/N=C/c1cc([N+](=O)[O-])ccc1O)c1ccncc1 | u | -1% | -10% | 5 | -19% | x
